Bioassay records (PubChem)
Rows were chosen to be rich in hits. Some 4% of all compounds tested hit in one or more screens of this group.
EBV LMP1 NFkB: inhibitors of Epstein-Barr LMP1-induced NF-kappaB reporter; AID 504558; inhibition, % at 12.5 µM; hit rate 0.69% among 350,000; LMP1-induced NF-kappaB luciferase reporter cells, luminescence; in the data active = inhibition above about 41%;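 also: 0% = neutral control wells and 100% = reference inhibitor control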
TROY signal inh: blocks TROY-dependent signaling in reporter cells. Q293 LMP1-TROYcd NF-kB luciferase reporter, 4 h. inhibition, % at 10 µM. hit rate 0.98% among 360,000;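 active = compounds whose plate-normalised and pattern-corrected inhibition of the luciferase reporter signal at the single screening dose is 50% or more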
Peg3 prom inh: inhibitors of Peg3 promoter; HeLa PEG-Prom luciferase reporter, luminescence, overnight; hit rate 1.7% among 360,000; inhibition, % at 20 µM;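 active = inhibition of at least 50% at 20 µM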
TRPM1 prom inh: MITF TRPM1 promoter inhibition in SK-MEL-5 cells; inhibition, % at 12.5 µM; SK-MEL-5 TRPM1 promoter luciferase, 24 h; hit rate 0.83% among 330,000;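 active = mean inhibition across replicates of 60% or more, whatever share of single replicates reaches that level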
HIF-2a block: HIF-2a inhibition; 786-0 RCC cells HIF-2a reporter, luciferase luminescence, overnight; inhibition, % at 18.8 µM; hit rate 0.72% among 360,000; AID 624352;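 active = inhibition of the luminescence signal of 40% or more relative to plate controls, in a single-dose primary screen at 18.75 µM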
TWEAK Fn14 block: inhibitors of TWEAK-Fn14 interaction signaling. hit rate 2% among 360,000. TWEAK-stimulated Fn14 reporter cells, luciferase luminescence, 8 h. inhibition, % at 10 µM; in the data active = inhibition above about 50%
Numbers without * were called inactive.

`COc1ccc(NC(C)C(=O)N/N=C/c2c(O)ccc3ccccc23)cc1` (stereo not given) gave EBV LMP1 NFkB 3.3, TROY signal inh 1.1, Peg3 prom inh 57.4*, TRPM1 prom inh 44.4, HIF-2a block 15.8 and TWEAK Fn14 block -10.5.
Screening CC(=O)N/N=C(\N)c1nonc1N returned TROY signal inh -28.5, Peg3 prom inh -12.3, HIF-2a block -28.7 and TWEAK Fn14 block -10.3.
For COc1ccc(Cn2c(=O)[nH]c3cc(C(=O)N4CCN(c5ccccc5F)CC4)ccc3c2=O)cc1 the results were EBV LMP1 NFkB 2.9, TROY signal inh 13.8, Peg3 prom inh 28.6, TRPM1 prom inh -0.4, HIF-2a block 23.8 and TWEAK Fn14 block -1.3.
`CCN1CCN(C(=O)Nc2cccc3ccccc23)CC1` gave EBV LMP1 NFkB -5.4, TROY signal inh 55.6*, Peg3 prom inh 6.5, TRPM1 prom inh 13.4, HIF-2a block 4.0 and TWEAK Fn14 block 7.0.
O=c1c2ccccc2nc2c3ccccc3cnn12 was read as EBV LMP1 NFkB -29.1, TROY signal inh -100.0, Peg3 prom inh -170.3, TRPM1 prom inh -45.9, HIF-2a block -283.3 and TWEAK Fn14 block -38.4.
`COC(=O)c1c(C)oc2ccc(N(C(=O)c3ccncc3)S(=O)(=O)c3ccc4ccccc4c3)cc12` gave EBV LMP1 NFkB 8.3, TROY signal inh 53.0*, Peg3 prom inh 20.6, TRPM1 prom inh 10.1, HIF-2a block 19.1 and TWEAK Fn14 block 57.1*.
`CN(C)CCCN(C(=O)/C=C/c1cccs1)c1nc2ccc(F)cc2s1` gave EBV LMP1 NFkB -9.3, TROY signal inh -1.0, Peg3 prom inh -10.4, TRPM1 prom inh 3.6, HIF-2a block 6.3 and TWEAK Fn14 block 19.0.
Screening O=C(O)C1CCC(CNCc2ccccc2Cl)CC1 (stereo not given) returned EBV LMP1 NFkB 7.6, TROY signal inh 6.1, Peg3 prom inh 18.7, TRPM1 prom inh 11.4, HIF-2a block 7.7 and TWEAK Fn14 block 55.9*.
For CC(CN1CCOCC1)OC(=O)c1ccc(Br)cc1 (stereo not given) the results were EBV LMP1 NFkB -4.8, TROY signal inh 5.5, Peg3 prom inh 1.0, TRPM1 prom inh 11.7, HIF-2a block 14.4 and TWEAK Fn14 block 13.3.
Screening O=C(O)CCCC1(C(=O)O)CCCC1 returned EBV LMP1 NFkB -6.2, TROY signal inh -5.5, Peg3 prom inh 6.3, TRPM1 prom inh 13.6, HIF-2a block 7.5 and TWEAK Fn14 block 14.6.
Screening ClC(Cl)(Cl)c1nc2ccccc2n2nncc12 returned EBV LMP1 NFkB -1.3, TROY signal inh 12.0, Peg3 prom inh 79.2*, TRPM1 prom inh 39.2, HIF-2a block 32.4 and TWEAK Fn14 block 6.5.
`Cc1ccc(CS/C(Nc2ccccc2C)=C(\C#N)C(=O)NCc2ccco2)c(C)c1` gave EBV LMP1 NFkB -0.8, TROY signal inh 4.9, Peg3 prom inh 50.9*, TRPM1 prom inh -4.6, HIF-2a block 22.6 and TWEAK Fn14 block 10.3.
CCCCn1c(N)c(N(CCOC)C(=O)COC(=O)COc2ccccc2C#N)c(=O)[nH]c1=O was read as EBV LMP1 NFkB 0.4, TROY signal inh 9.0, Peg3 prom inh 2.5, TRPM1 prom inh 11.3, HIF-2a block -0.8 and TWEAK Fn14 block -9.9.
N#Cc1c(NC(=O)Cn2c(=O)oc3ccccc32)oc(-c2ccccc2)c1-c1ccccc1 was read as EBV LMP1 NFkB -13.0, TROY signal inh 68.1*, Peg3 prom inh 40.8, TRPM1 prom inh 5.4, HIF-2a block 8.9 and TWEAK Fn14 block -14.1.
C#CCOCCOCCOCCNc1nc(N2CCN(C(=O)CCCCCCCCCCNC(=O)[C@@H](CCSC)n3cc(CCO)nn3)CC2)nc(N2CCN(C(=O)CCCCCCCCCCNC(=O)[C@@H]([C@H](C)O)n3cc(C)nn3)CC2)n1 was read as EBV LMP1 NFkB -3.0, TROY signal inh -28.3, Peg3 prom inh -41.9, TRPM1 prom inh 26.7, HIF-2a block -2.5 and TWEAK Fn14 block 23.3.
For CC(C)OC(=O)c1ccccc1C(=O)c1ccc(N)c([N+](=O)[O-])c1 the results were EBV LMP1 NFkB 1.1, TROY signal inh 7.1, Peg3 prom inh 12.0, TRPM1 prom inh -1.7, HIF-2a block 19.3 and TWEAK Fn14 block -0.8.
Screening NC(Cc1ccc(C(F)(F)F)cc1)c1csc(NC(=O)Nc2ccccc2Cc2ccccc2)n1 (stereo not given) returned TROY signal inh -12.1, Peg3 prom inh 118.3*, HIF-2a block 3.0 and TWEAK Fn14 block 22.2.
CN(C)CCN(C(=O)/C=C/c1cccs1)c1nc2c(F)cc(F)cc2s1 was read as EBV LMP1 NFkB -2.3, TROY signal inh 4.3, Peg3 prom inh 105.8*, TRPM1 prom inh 33.1, HIF-2a block 7.3 and TWEAK Fn14 block 36.4.
Screening COc1cc(NS(=O)(=O)c2ccc(-c3ccc(=O)[nH]n3)o2)cc(OC)c1OC returned EBV LMP1 NFkB 3.8, TROY signal inh 11.9, Peg3 prom inh -16.2, TRPM1 prom inh -4.0, HIF-2a block 4.1 and TWEAK Fn14 block -11.3.
`CCC/C=C/c1ccc(CN2C(C)C(=O)N(Cc3cn(CCC4OCCO4)nn3)CCS2(=O)=O)cc1` (stereo not given) gave EBV LMP1 NFkB -1.5, TROY signal inh 12.0, Peg3 prom inh 5.9, HIF-2a block 0.6 and TWEAK Fn14 block 2.5.
For CC(=O)c1c(C)[nH]c(C(=O)COc2cc(C)ccc2C(C)C)c1C the results were EBV LMP1 NFkB 30.7, TROY signal inh 48.5, Peg3 prom inh 31.4, TRPM1 prom inh 41.6, HIF-2a block 9.4 and TWEAK Fn14 block 63.9*.
Screening Cn1c2ccccc2c(=O)c2cc(C#CC3(O)CCCCC3)ccc21 returned EBV LMP1 NFkB 10.6, TROY signal inh 88.1*, Peg3 prom inh 43.1, TRPM1 prom inh 28.2, HIF-2a block 10.5 and TWEAK Fn14 block 89.7*.
Screening CCN(CC)CCCNC(=O)c1cc(-c2ccccc2)c(N2CCCCC2)s1 returned EBV LMP1 NFkB 12.0, TROY signal inh -36.4, Peg3 prom inh 97.2*, TRPM1 prom inh 8.8, HIF-2a block 2.7 and TWEAK Fn14 block 3.4.
Screening CNc1ccc(C(=O)c2ccccc2C(=O)O)cc1[N+](=O)[O-] returned EBV LMP1 NFkB -3.1, TROY signal inh 14.7, Peg3 prom inh -5.1, TRPM1 prom inh 0.3, HIF-2a block 6.7 and TWEAK Fn14 block -0.4.
Screening COc1ccc(CNCCC(c2ccc(OC)cc2)c2ccccc2OC)cc1 (stereo not given) returned EBV LMP1 NFkB 3.6, TROY signal inh 8.8, Peg3 prom inh 18.6, TRPM1 prom inh 19.5, HIF-2a block 17.5 and TWEAK Fn14 block -7.8.
Screening COc1cc(-c2nc(C(=O)NCC3CCCO3)cc3c2[nH]c2ccccc23)cc(OC)c1OC (stereo not given) returned EBV LMP1 NFkB 91.6*, TROY signal inh -8.1, Peg3 prom inh 56.6*, TRPM1 prom inh 10.9, HIF-2a block -77.5 and TWEAK Fn14 block 59.3*.
